TDP1 cell CPT = qHTS for Inhibitors of human tyrosyl-DNA phosphodiesterase 1 (TDP1): qHTS in cells in presence of CPT; chicken DT40 Tdp1-/-;hTDP1 cells + 20 nM CPT, ATP luminescence, 48 h; Potency, µM (highest dose often 46.2 µM), hits mostly inhibitors; actives 12% (n = 420,000); AID 686979, 2013; further: nearly all actives have a fitted effect of over 55% in size
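Cell growth measured by CellTiter-Glo luminescence after a minimum 48 h, 37 C compound exposure with 20 nM CPT in Tdp1-knockout DT40 cells stably expressing hTDP1, seeded 400/well; qHTS titration format.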
HT1080-NT tox = qHTS for induction of synthetic lethality in tumor cells producing 2HG: qHTS for the HT-1080-NT fibrosarcoma cell line. actives 1.6% (n = 360,000). Potency, µM (series often up to 46.1 µM), actives largely listed as cytotoxic. HT-1080-NT fibrosarcoma viability, CellTiter-Glo ATP luminescence, 48 h. AID 686970, 2013;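 further: NT is the 2HG producing partner of a matched IDH1 knockdown line; nearly all actives have a fitted effect of over 55% in size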
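HT-1080-NT fibrosarcoma cells (2HG-overproducing), 750 cells/well in RPMI with 5% FBS, dosed after 2 h and incubated 48 h at 37C. CellTiter-Glo luminescence normalized to DMSO and no-cell wells; concentration-response curves fitted and classed.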
KB-3-1 tox = qHTS assay for MDR1-selective chemotherapeutics: Primary screen using the parental adenocarcinoma cell KB-3-1; AID 1347075, 2019; KB-3-1 viability, CellTiter-Glo ATP luminescence, 72 h; Potency, µM (highest dose often 46.1 µM), hits mostly cytotoxic; actives 1.4% (n = 400,000); further: nearly all actives have a fitted effect of over 60% in size
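Multi-concentration cytotoxicity screen in KB-3-1 cells grown in DMEM lacking phenol red with 10% FBS. After 72 h at 37 °C with compound, ATP-dependent luminescence was recorded.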
DT40 TDP1 no CPT = qHTS for Inhibitors of human tyrosyl-DNA phosphodiesterase 1 (TDP1): qHTS in cells in absence of CPT; DT40 Tdp1-/- hTDP1 cells, no CPT, ATP luminescence, 48 h; Potency, µM (series often up to 46.2 µM), most hits filed as inhibitors; actives 15% (n = 420,000); AID 686978, 2013; further: nearly all actives have a fitted effect of over 55% in size
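Compound effects on proliferation are scored in DT40 Tdp1-/-;hTDP1 cells in the absence of CPT. ATP levels (CellTiter-Glo luminescence) are recorded after a ≥48 hr, 37 °C incubation.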
KB-V1 MDR tox = qHTS assay for MDR1-selective chemotherapeutics: Primary screen using the drug-selected MDR subline cells KB-V1; Potency, µM (highest dose often 46.1 µM), usual class: cytotoxic; KB-V1 MDR cells viability, CellTiter-Glo, 72 h; actives 3.4% (n = 400,000); further: nearly all actives have a fitted effect of over 60% in size
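Potencies derive from concentration-effect curves fitted to normalized luminescence (CellTiter-Glo) of KB-V1 cells treated for 72 h at 37 degrees C in phenol-red-free DMEM containing 10% FBS.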
HT1080 IDH1KD tx = qHTS for induction of synthetic lethality in tumor cells producing 2HG: qHTS for the HT-1080-IDH1KD cell line | HT-1080 IDH1 knockdown viability, ATP luminescence, 48 h | Potency, µM (doses to about 46.1 µM), most hits filed as cytotoxic | actives 2% (n = 360,000) | AID 686971, 2013
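IDH1KD HT-1080 cells, 750/well, RPMI + 5% FBS; compound pinned after 2 h settling; 48 h, 37 °C; CellTiter-Glo luminescence; % activity normalised to DMSO and no-cell wells; curves fitted, classed by r2 and efficacy.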
Of the large screens only hits and unclear results are named; the others gave an inactive call. A selection: hits, their analogues and other compounds. The true share with any hit is near 19%. The call rests on the fitted dose curve; in most records, active means well fitted curve in the direction sought with a large enough effect; inconclusive means small, poorly fitted or top-dose-only effect, or another doubt; inactive means no such curve, though single readings can be large; an effect the other way counts as inactive or inconclusive.

CN(CC(=O)Nc1ccc(F)cc1)C(=O)Cn1cnc2ccc(Cl)cc2c1=O	none
Cc1ccccc1-c1nc2ccccc2c(=O)o1	TDP1 cell CPT inconclusive, DT40 TDP1 no CPT 16.4µM
COc1ccc(OC)c(CCNC(=O)CC2(CC3=NS(=O)(=O)c4ccccc4N3)CCCC2)c1	TDP1 cell CPT 11.6µM, DT40 TDP1 no CPT inconclusive
CC1(C(=O)Nc2ccc3c(c2)OCCO3)CCC(=O)N1CCc1c[nH]c2ccccc12 (stereo not drawn)	KB-V1 MDR tox inconclusive
CCc1c(C)sc2c1CCN(C(=O)Nc1cc(C)cc(C)c1)C2c1ccccc1 (stereo not drawn)	TDP1 cell CPT 3.7µM, DT40 TDP1 no CPT 8.2µM (no result: HT1080-NT tox, HT1080 IDH1KD tx)
COc1ccc(C(=O)OCC(O)COC(=O)c2ccc(OC)cc2)cc1	KB-3-1 tox inconclusive, DT40 TDP1 no CPT inconclusive
COc1cc(OC)c(N(C)S(=O)(=O)c2cccc(C(=O)NC3=NCCS3)c2)cc1Cl	TDP1 cell CPT 23.1µM, HT1080-NT tox inconclusive, KB-3-1 tox inconclusive, DT40 TDP1 no CPT inconclusive, KB-V1 MDR tox inconclusive, HT1080 IDH1KD tx 16.4µM
CC(C)Cn1cc(NC(=O)Nc2cccc(C(F)(F)F)c2)c2ccccc2c1=O	TDP1 cell CPT 21µM, KB-3-1 tox inconclusive, DT40 TDP1 no CPT inconclusive (no result: HT1080-NT tox, HT1080 IDH1KD tx)
Cc1[nH]c2ccccc2c1C(=O)COC(=O)c1ccccc1SCC(=O)N1CCCC1	TDP1 cell CPT inconclusive, DT40 TDP1 no CPT 11µM (no result: HT1080-NT tox, HT1080 IDH1KD tx)
COc1cnc(-c2ccccn2)nc1Sc1ccccc1	TDP1 cell CPT 1.5µM, HT1080-NT tox inconclusive, DT40 TDP1 no CPT 1µM
COc1ccc(CNC(=O)CN(C(=O)c2cc3sccc3n2C)C2CCCC2)cc1	TDP1 cell CPT inconclusive, DT40 TDP1 no CPT 12.6µM, KB-V1 MDR tox inconclusive
Cc1ccc(CNC(=O)CSc2nc3c(sc4ccccc43)c(=O)n2CCCOC(C)C)cc1	DT40 TDP1 no CPT inconclusive (no result: HT1080-NT tox, HT1080 IDH1KD tx)
CCCOc1ccc(/C(O)=C2\C(=O)C(=O)N(c3ccccn3)C2c2ccccc2F)cc1C (stereo not drawn)	HT1080-NT tox inconclusive, KB-V1 MDR tox 18.4µM, HT1080 IDH1KD tx inconclusive
O=C(Cc1ccc(-c2ccccc2)cc1)NNC(=S)NCc1ccco1	TDP1 cell CPT inconclusive, DT40 TDP1 no CPT 16.4µM, KB-V1 MDR tox 8.2µM
Cc1ccc(S(=O)(=O)N2CCCN(S(=O)(=O)c3ccc(C)c(C)c3)CC2)cc1C	TDP1 cell CPT 23µM, DT40 TDP1 no CPT 18µM, KB-V1 MDR tox 4.1µM
O=C(NC(c1ccc2c(c1)OCO2)c1ccccn1)C1CCN(CCOc2ccc(Cl)cc2Cl)CC1 (stereo not drawn)	TDP1 cell CPT inconclusive, HT1080-NT tox inconclusive, DT40 TDP1 no CPT inconclusive, HT1080 IDH1KD tx inconclusive
Cc1cc2nc(SCCOC(=O)Nc3ccccc3)nc(C)c2cc1C	TDP1 cell CPT inconclusive, DT40 TDP1 no CPT inconclusive, KB-V1 MDR tox 20.6µM
O=c1c2ccccc2nc(SCc2cn3ccsc3n2)n1-c1ccccc1	none
CC(C)C(=O)Nc1ccc(C(=O)CN2C(=O)NC3(CCOc4ccccc43)C2=O)cc1 (stereo not drawn)	TDP1 cell CPT inconclusive, DT40 TDP1 no CPT inconclusive
CC(C)(Oc1ccc(Cl)cc1)C(=O)NC1CCN(Cc2ccccc2)CC1	TDP1 cell CPT inconclusive, DT40 TDP1 no CPT 18µM
CC(NC(=O)C1CCCN1C(=O)c1cccs1)c1ccc(Cl)cc1Cl (stereo not drawn)	none
CCOC(=O)c1c(-c2ccccc2)csc1NC(=O)C(C)NCc1ccco1 (stereo not drawn)	TDP1 cell CPT 18.4µM, DT40 TDP1 no CPT inconclusive, KB-V1 MDR tox inconclusive
CN(C)c1ccc(/C=C/c2cccc3cc4ccccc4nc23)cc1	TDP1 cell CPT 0.1µM, KB-3-1 tox 4.1µM, DT40 TDP1 no CPT 0.13µM (no result: HT1080-NT tox, HT1080 IDH1KD tx)
O=C(Nc1nnc(Cc2ccc(Cl)cc2)s1)C1CCN(C(=O)c2ccco2)CC1	TDP1 cell CPT inconclusive, KB-3-1 tox inconclusive, DT40 TDP1 no CPT inconclusive (no result: HT1080-NT tox, HT1080 IDH1KD tx)
CC1(c2ccccc2Cl)NC(=O)N(CC(=O)Nc2ccc(N3CCCCC3)cc2)C1=O (stereo not drawn)	TDP1 cell CPT inconclusive, DT40 TDP1 no CPT 21µM
CC1CCN(C(=S)Nc2ccc(F)cc2)CC1	TDP1 cell CPT inconclusive, KB-3-1 tox inconclusive, DT40 TDP1 no CPT inconclusive, KB-V1 MDR tox inconclusive
CCCCC(CCC(=O)NNC(=O)Cc1ccccc1)C(=O)O (stereo not drawn)	none
CCOC(=O)C1CCN(C(=O)c2cccnc2Oc2ccccc2)CC1	none
CCOC(=O)C1CCCN(C(=S)Nc2ccc(C)cc2C)C1 (stereo not drawn)	KB-V1 MDR tox 14.6µM
Cc1cccc(-c2nc(C(N)=O)c3c(n2)n(-c2ccc4c(c2)OCO4)c(=O)n3C)c1	TDP1 cell CPT inconclusive, DT40 TDP1 no CPT 1.8µM (no result: HT1080-NT tox, HT1080 IDH1KD tx)
C=C1CCN([C@@H](Cc2ccccc2)C(=O)NCc2ccc(Cl)cc2)S(=O)(=O)c2ccccc21	TDP1 cell CPT inconclusive, DT40 TDP1 no CPT 21µM
CCN(CC)S(=O)(=O)c1cccc(-c2nnc(SCCCC(=O)c3ccccc3)o2)c1	TDP1 cell CPT inconclusive, DT40 TDP1 no CPT inconclusive, KB-V1 MDR tox inconclusive
Cc1ccccc1OCC(O)Cn1c(=N)n(CCN2CCCCC2)c2ccccc21 (stereo not drawn)	TDP1 cell CPT 5.8µM, DT40 TDP1 no CPT 4.61µM (no result: HT1080-NT tox, KB-3-1 tox, KB-V1 MDR tox, HT1080 IDH1KD tx)
CC(=O)c1ccc(OCCCCCCCOc2ccc(C(C)=O)cc2)cc1	KB-V1 MDR tox inconclusive
